# Measured values taken from PubChem BioAssay AID1159580 (chemical genetic matrix, 2015).
# In all, about 5,500 compounds went through this assay and about 2,000 (36%) were called active. Another 18% or so got no clear call; they are omitted. The list shows a part of the results. Unmarked numbers belong to inactive results. No stated cut-off is given here; in the data, active means normalized growth mostly below about 0.91 (no sharp cut-off); inconclusive means no clear call, values can overlap the other calls; inactive means mostly above about 0.92.
# Assay: chemical genetic growth profiling, strain panel (AID 1159580);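 further: tested at 20 µM; growth read once vehicle control cultures reached saturation at 30 °C; 1 = growth at the plate median or of vehicle wells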
# Conditions: growth OD
# [1] = S. cerevisiae deletion strains, locus YBR021W, strain FUR4, stronger effect = lower value
# [2] = S. cerevisiae deletion strains, locus YBR229C, strain ROT2, stronger effect = lower value
# [3] = S. cerevisiae deletion strains, locus YCL029C, strain bik1, stronger effect = lower value
# [4] = S. cerevisiae deletion strains, locus YDL035C, strain GPR1, stronger effect = lower value
# [5] = S. cerevisiae deletion strains, locus YDL074C, strain BRE1, stronger effect = lower value
# [6] = S. cerevisiae deletion strains, locus YDL101C, strain DUN1, stronger effect = lower value
# [7] = S. cerevisiae deletion strains, locus YDL134C, strain PPH21, stronger effect = lower value
# [8] = S. cerevisiae deletion strains, locus YDL185W, strain tfp1, stronger effect = lower value
# [9] = S. cerevisiae deletion strains, locus YDL192W, strain arf1, stronger effect = lower value
# [10] = S. cerevisiae deletion strains, locus YDR101C, strain arx1, stronger effect = lower value
# [11] = S. cerevisiae deletion strains, locus YDR162C, strain NBP2, stronger effect = lower value
# [12] = S. cerevisiae deletion strains, locus YDR318W, strain mcm21, stronger effect = lower value
# [13] = S. cerevisiae deletion strains, locus YDR388W, stronger effect = lower value
# [14] = S. cerevisiae deletion strains, locus YDR502C, strain sam2, stronger effect = lower value
# [15] = S. cerevisiae deletion strains, locus YEL061C, strain CIN8, stronger effect = lower value
# [16] = S. cerevisiae deletion strains, locus YER110C, stronger effect = lower value
# [17] = S. cerevisiae deletion strains, locus YER155C, strain BEM2, stronger effect = lower value
# [18] = S. cerevisiae deletion strains, locus YER167W, strain BCK2, stronger effect = lower value
# [19] = S. cerevisiae deletion strains, locus YGL078C, strain dbp3, stronger effect = lower value
# [20] = S. cerevisiae deletion strains, locus YGL086W, strain mad1, stronger effect = lower value
# [21] = S. cerevisiae deletion strains, locus YGL248W, strain PDE1, stronger effect = lower value
# [22] = S. cerevisiae deletion strains, locus YGR135W, strain pre9, stronger effect = lower value
# [23] = S. cerevisiae deletion strains, locus YGR252W, strain gcn5, stronger effect = lower value
# [24] = S. cerevisiae deletion strains, locus YHR079C, strain IRE1 (second series), stronger effect = lower value
# [25] = S. cerevisiae deletion strains, locus YHR094C, strain hxt1, stronger effect = lower value
# [26] = S. cerevisiae deletion strains, locus YHR129C, strain ARP1, stronger effect = lower value
# [27] = S. cerevisiae deletion strains, locus YHR200W, strain rpn10, stronger effect = lower value
# [28] = S. cerevisiae deletion strains, locus YIL066C, strain RNR3, stronger effect = lower value
# [29] = S. cerevisiae deletion strains, locus YIL073C, strain SPO22, stronger effect = lower value
# [30] = S. cerevisiae deletion strains, locus YIL125W, strain kgd1, stronger effect = lower value
# [31] = S. cerevisiae deletion strains, locus YIR030C, strain dcg1, stronger effect = lower value
# [32] = S. cerevisiae deletion strains, locus YJL095W, strain BCK1, stronger effect = lower value
# [33] = S. cerevisiae deletion strains, locus YJL134W, strain LCB3, stronger effect = lower value
# [34] = S. cerevisiae deletion strains, locus YJL168C, strain set2, stronger effect = lower value
# [35] = S. cerevisiae deletion strains, locus YJL187C, strain SWE1 (second series), stronger effect = lower value
# [36] = S. cerevisiae deletion strains, locus YJR075W, strain HOC1, stronger effect = lower value
# [37] = S. cerevisiae deletion strains, locus YKL068W, stronger effect = lower value
# [38] = S. cerevisiae deletion strains, locus YKL085W, strain MDH1 (second series), stronger effect = lower value
# [39] = S. cerevisiae deletion strains, locus YKL085W, strain MDH1, stronger effect = lower value
# [40] = S. cerevisiae deletion strains, locus YKR001C, strain vps1, stronger effect = lower value
# [41] = S. cerevisiae deletion strains, locus YLR039C, strain RIC1, stronger effect = lower value
# [42] = S. cerevisiae deletion strains, locus YLR058C, strain SHM2, stronger effect = lower value
# [43] = S. cerevisiae deletion strains, locus YLR102C, strain apc9, stronger effect = lower value
# [44] = S. cerevisiae deletion strains, locus YLR268W, strain sec22, stronger effect = lower value
# [45] = S. cerevisiae deletion strains, locus YLR330W, strain CHS5, stronger effect = lower value
# [46] = S. cerevisiae deletion strains, locus YLR371W, strain rom2, stronger effect = lower value
# [47] = S. cerevisiae deletion strains, locus YLR418C, strain cdc73, stronger effect = lower value
# [48] = S. cerevisiae deletion strains, locus YML016C, strain PPZ1, stronger effect = lower value
# [49] = S. cerevisiae deletion strains, locus YML032C, strain rad52, stronger effect = lower value
# [50] = S. cerevisiae deletion strains, locus YML124C, strain tub3, stronger effect = lower value
# [51] = S. cerevisiae deletion strains, locus YMR078C, strain ctf18, stronger effect = lower value
# [52] = S. cerevisiae deletion strains, locus YMR223W, strain ubp8, stronger effect = lower value
# [53] = S. cerevisiae deletion strains, locus YMR263W, strain SAP30, stronger effect = lower value
# [54] = S. cerevisiae deletion strains, locus YMR307W, strain GAS1, stronger effect = lower value
# [55] = S. cerevisiae deletion strains, locus YNL067W, strain RPL9B, stronger effect = lower value
# [56] = S. cerevisiae deletion strains, locus YNL233W, strain BNI4, stronger effect = lower value
# [57] = S. cerevisiae deletion strains, locus YNL250W, strain rad50, stronger effect = lower value
# [58] = S. cerevisiae deletion strains, locus YNL271C, strain bni1, stronger effect = lower value
# [59] = S. cerevisiae deletion strains, locus YNL298W, strain CLA4, stronger effect = lower value
# [60] = S. cerevisiae deletion strains, locus YNL307C, strain MCK1, stronger effect = lower value
# [61] = S. cerevisiae deletion strains, locus YNR052C, strain pop2, stronger effect = lower value
# [62] = S. cerevisiae deletion strains, locus YOL006C, strain TOP1, stronger effect = lower value
# [63] = S. cerevisiae deletion strains, locus YOL012C, strain htz1
# [64] = S. cerevisiae deletion strains, locus YOL147C, strain pex11, stronger effect = lower value
# [65] = S. cerevisiae deletion strains, locus YOR061W, strain CKA2, stronger effect = lower value
# [66] = S. cerevisiae deletion strains, locus YOR069W, strain VPS5, stronger effect = lower value
# [67] = S. cerevisiae deletion strains, locus YOR136W, strain idh2, stronger effect = lower value
# [68] = S. cerevisiae deletion strains, locus YOR144C, strain elg1, stronger effect = lower value
# [69] = S. cerevisiae deletion strains, locus YOR184W, strain ser1, stronger effect = lower value
# [70] = S. cerevisiae deletion strains, locus YOR316C, strain cot1, stronger effect = lower value
# [71] = S. cerevisiae deletion strains, locus YPR119W, strain clb2, stronger effect = lower value
# [72] = S. cerevisiae deletion strains, locus YPR141C, strain kar3, stronger effect = lower value
# [73] = S. cerevisiae deletion strains, locus YPR163C, strain tif3, stronger effect = lower value
# [74] = S. cerevisiae deletion strains, locus YPR167C, strain met16, stronger effect = lower value
# [75] = S. cerevisiae deletion strains, strain wtn01, stronger effect = lower value
# [76] = S. cerevisiae strains, strain wild type, stronger effect = lower value
compound,measurement,setting,value
COc1cc2c(cc1OC)C1C(=O)c3c(OC)cc4c(c3OC1CO2)CCC(C)(C)O4 (configuration not stated),normalized growth,"S. cerevisiae deletion strains, locus YAL013W, strain DEP1, stronger effect = lower value",1.01
same,normalized growth,[1],1.02
same,normalized growth,[2],1.02
same,normalized growth,[3],0.987
same,normalized growth,[4],1
same,normalized growth,[5],1.03
same,normalized growth,[6],1.03
same,normalized growth,[7],1.02
same,normalized growth,[8],0.988
same,normalized growth,[9],0.983
same,normalized growth,[10],0.984
same,normalized growth,"S. cerevisiae deletion strains, locus YDR150W, strain NUM1, stronger effect = lower value",1.02
same,normalized growth,[11],1.06
same,normalized growth,[12],0.988
same,normalized growth,[13],0.99
same,normalized growth,[14],0.997
same,normalized growth,[15],1.01
same,normalized growth,[16],0.985
same,normalized growth,[17],1.02
same,normalized growth,[18],1.01
same,normalized growth,[19],0.981
same,normalized growth,[20],0.975
same,normalized growth,[21],1.02
same,normalized growth,"S. cerevisiae deletion strains, locus YGR078C, strain PAC10, stronger effect = lower value",1.03
same,normalized growth,[22],1.01
same,normalized growth,"S. cerevisiae deletion strains, locus YGR229C, strain SMI1, stronger effect = lower value",1.01
same,normalized growth,[23],0.948
same,normalized growth,"S. cerevisiae deletion strains, locus YHR030C, strain SLT2, stronger effect = lower value",1.01
same,normalized growth,[24],0.988
same,normalized growth,[25],0.987
same,normalized growth,[26],1.01
same,normalized growth,[27],0.993
same,normalized growth,[28],1.02
same,normalized growth,[29],0.948
same,normalized growth,[30],0.983
same,normalized growth,[31],0.985
same,normalized growth,[32],1.01
same,normalized growth,[33],1.01
same,normalized growth,[34],0.979
same,normalized growth,[35],1.02
same,normalized growth,"S. cerevisiae deletion strains, locus YJR043C, strain POL32, stronger effect = lower value",1
same,normalized growth,[36],1.01
same,normalized growth,"S. cerevisiae deletion strains, locus YKL009W, strain mrt4, stronger effect = lower value",0.999
same,normalized growth,[37],0.983
same,normalized growth,[38],0.978
same,normalized growth,[39],0.978
same,normalized growth,"S. cerevisiae deletion strains, locus YKL190W, strain CNB1, stronger effect = lower value",1.02
same,normalized growth,[40],0.961
same,normalized growth,[41],0.964
same,normalized growth,[42],1.02
same,normalized growth,[43],0.992
same,normalized growth,"S. cerevisiae deletion strains, locus YLR262C, strain YPT6, stronger effect = lower value",0.994
same,normalized growth,[44],0.972
same,normalized growth,[45],1.01
same,normalized growth,"S. cerevisiae deletion strains, locus YLR342W, strain FKS1 (second series), stronger effect = lower value",0.981
same,normalized growth,[46],0.988
same,normalized growth,[47],1
same,normalized growth,[48],1.02
same,normalized growth,[49],0.966
same,normalized growth,[50],0.99
same,normalized growth,[51],0.979
same,normalized growth,[52],0.973
same,normalized growth,[53],1.03
same,normalized growth,[54],0.99
same,normalized growth,[55],1.03
same,normalized growth,"S. cerevisiae deletion strains, locus YNL128W, strain TEP1, stronger effect = lower value",1.02
same,normalized growth,"S. cerevisiae deletion strains, locus YNL153C, strain GIM3, stronger effect = lower value",1.03
same,normalized growth,[56],1.04
same,normalized growth,[57],0.968
same,normalized growth,[58],0.981
same,normalized growth,[59],1
same,normalized growth,[60],0.969
same,normalized growth,"S. cerevisiae deletion strains, locus YNL322C, strain KRE1, stronger effect = lower value",1.02
same,normalized growth,[61],0.976
same,normalized growth,[62],1.04
same,normalized growth,[63],0.96
same,normalized growth,[64],0.988
same,normalized growth,[65],1.02
same,normalized growth,[66],1.01
same,normalized growth,[67],0.981
same,normalized growth,[68],0.994
same,normalized growth,[69],0.95
same,normalized growth,[70],0.98
same,normalized growth,"S. cerevisiae deletion strains, locus YPL055C, strain LGE1, stronger effect = lower value",1.05
same,normalized growth,"S. cerevisiae deletion strains, locus YPL241C, strain CIN2, stronger effect = lower value",1.01
same,normalized growth,[71],0.983
same,normalized growth,[72],0.966
same,normalized growth,[73],0.976
same,normalized growth,[74],0.983
same,normalized growth,[75],0.997
same,normalized growth,[76],1
COc1cc2c(cc1OC)C1C(=O)c3c(O)cc4c(c3OC1CO2)C=CC(C)(C)O4 (configuration not stated),normalized growth,[1],1.01
same,normalized growth,[2],1
same,normalized growth,[3],1.01
same,normalized growth,[4],0.965
same,normalized growth,[5],0.962
same,normalized growth,[6],1.01
same,normalized growth,[7],0.985
same,normalized growth,[8],1.01
same,normalized growth,[9],0.98
same,normalized growth,[10],1.02
same,normalized growth,[11],1
same,normalized growth,[12],0.995
same,normalized growth,[13],1
same,normalized growth,[14],1.03
same,normalized growth,[15],0.989
same,normalized growth,[16],1.02
same,normalized growth,[17],1.02
same,normalized growth,[18],1
same,normalized growth,[19],1.03
same,normalized growth,[20],1.02
same,normalized growth,[21],1.01
same,normalized growth,[22],1.06
same,normalized growth,[23],1.03
same,normalized growth,[24],1.01
same,normalized growth,[25],1.02
same,normalized growth,[26],0.991
same,normalized growth,[27],1.01
same,normalized growth,[28],0.981
same,normalized growth,[29],1.08
same,normalized growth,[30],1.02
same,normalized growth,[31],1.03
same,normalized growth,[32],1.01
same,normalized growth,[33],0.998
same,normalized growth,[34],1
same,normalized growth,[35],0.997
same,normalized growth,[36],0.999
same,normalized growth,[37],1.01
same,normalized growth,[38],1.01
same,normalized growth,[39],1.01
same,normalized growth,[40],0.718 (active)
same,normalized growth,[41],0.871
same,normalized growth,[42],0.977
same,normalized growth,[43],1.02
same,normalized growth,[44],1.01
same,normalized growth,[45],0.987
same,normalized growth,[46],1.02
same,normalized growth,[47],0.988
same,normalized growth,[48],1.01
same,normalized growth,[49],1.02
same,normalized growth,[50],1.03
same,normalized growth,[51],1.03
same,normalized growth,[52],1.01
same,normalized growth,[53],1.01
same,normalized growth,[54],0.949
same,normalized growth,[55],1.01
same,normalized growth,[56],1.01
same,normalized growth,[57],1.05
same,normalized growth,[58],1.03
same,normalized growth,[59],1.01
same,normalized growth,[60],1.02
same,normalized growth,[61],1.03
same,normalized growth,[62],0.933
same,normalized growth,[63],1.33
same,normalized growth,[64],0.999
same,normalized growth,[65],0.987
same,normalized growth,[66],1.01
same,normalized growth,[67],1
same,normalized growth,[68],1.01
same,normalized growth,[69],1.01
same,normalized growth,[70],1.01
same,normalized growth,[71],1.03
same,normalized growth,[72],1.03
same,normalized growth,[73],1
same,normalized growth,[74],1.03
same,normalized growth,[75],1.01
same,normalized growth,[76],0.932
